Measurements published in PubChem BioAssay AID1159580 (chemical genetic matrix, 2015).
Screen size: about 5,500 compounds; about 2,000 (36%) were called active. Roughly 18% stayed inconclusive and do not appear here. Cut-off read from the data, not from the text of the source: active = normalized growth mostly below about 0.91 (no sharp cut-off); inconclusive = no clear call, values can overlap the other calls; inactive = mostly above about 0.92. Some of the results follow.

Experiment: chemical genetic growth profiling, strain panel (AID 1159580);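 note: tested at 20 µM; growth read once vehicle control cultures reached saturation at 30 °C; 1 = growth at the plate median or of vehicle wells; lower values mean less growth of the strain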
Conditions: S. cerevisiae deletion strains, growth OD

Measured: normalized growth

COC(=O)CCC(C)C1CCC2C3CC[C@@H]4C[C@H](O)CC[C@]4(C)C3C[C@H](O)[C@]12C (some centres undefined)
inactive: locus YJR043C, strain POL32, hits give low values 1.02 | locus YJR066W, strain TOR1, hits give low values 0.941 | locus YKL009W, strain mrt4, hits give low values 0.959 | locus YKL068W, hits give low values 0.993 | locus YKL085W, strain MDH1 (second series), hits give low values 0.991 | locus YKL085W, strain MDH1, hits give low values 0.991 | locus YKL160W, strain elf1, hits give low values 0.92 | locus YKL190W, strain CNB1, hits give low values 1.02 | locus YKR001C, strain vps1, hits give low values 0.931 | locus YKR026C, strain gcn3, hits give low values 1 | locus YKR091W, strain srl3, hits give low values 0.993 | locus YLL001W, strain dnm1, hits give low values 0.99 | locus YLL026W, hits give low values 0.986 | locus YLL041C, strain sdh2, hits give low values 1.01 | locus YLR039C, strain RIC1, hits give low values 0.88 | locus YLR058C, strain SHM2, hits give low values 0.972 | locus YLR102C, strain apc9, hits give low values 1.01 | locus YLR221C, strain rsa3, hits give low values 0.932 | locus YLR258W, strain gsy2, hits give low values 0.958 | locus YLR262C, strain YPT6, hits give low values 0.792 | locus YLR268W, strain sec22, hits give low values 1 | locus YLR342W, strain FKS1 (second series), hits give low values 0.933 | locus YLR357W, strain rsc2, hits give low values 0.982 | locus YLR370C, strain arc18, hits give low values 0.998 | locus YLR371W, strain rom2, hits give low values 1.01 | locus YLR384C, strain iki3, hits give low values 0.992 | locus YML016C, strain PPZ1, hits give low values 1.05 | locus YML032C, strain rad52, hits give low values 0.981 | locus YML120C, strain ndi1, hits give low values 0.988 | locus YML124C, strain tub3, hits give low values 1 | locus YMR058W, strain fet3, hits give low values 0.976 | locus YMR078C, strain ctf18, hits give low values 1.01 | locus YMR125W, strain sto1, hits give low values 0.983 | locus YMR129W, hits give low values 1 | locus YMR223W, strain ubp8, hits give low values 0.98 | locus YMR231W, strain pep5, hits give low values 0.977 | locus YMR263W, strain SAP30, hits give low values 0.998 | locus YMR307W, strain GAS1, hits give low values 0.843 | locus YNL067W, strain RPL9B, hits give low values 0.98 | locus YNL153C, strain GIM3, hits give low values 0.982 | locus YNL183C, strain NPR1, hits give low values 0.908 | locus YNL209W, strain ssb2, hits give low values 1 | locus YNL233W, strain BNI4, hits give low values 0.927 | locus YNL248C, strain rpa49, hits give low values 1.04 | locus YNL250W, strain rad50, hits give low values 1.04 | locus YNL271C, strain bni1, hits give low values 1.01 | locus YNL298W, strain CLA4, hits give low values 1.05 | locus YNL307C, strain MCK1, hits give low values 0.917 | locus YNL322C, strain KRE1 (second series), hits give low values 0.999 | locus YNL322C, strain KRE1, hits give low values 1.01 | locus YNR049C, strain mso1, hits give low values 0.99 | locus YNR052C, strain pop2, hits give low values 0.971 | locus YOL006C, strain TOP1, hits give low values 0.909 | locus YOL012C, strain htz1 0.571 | locus YOL147C, strain pex11, hits give low values 1.02 | locus YOR001W, strain rrp6, hits give low values 0.995 | locus YOR061W, strain CKA2, hits give low values 0.999 | locus YOR069W, strain VPS5, hits give low values 1.02 | locus YOR070C, strain gyp1, hits give low values 0.971 | locus YOR080W, strain dia2, hits give low values 1.01 | locus YOR083W, strain WHI5, hits give low values 0.984 | locus YOR106W, strain vam3, hits give low values 0.933 | locus YOR136W, strain idh2, hits give low values 1.01 | locus YOR144C, strain elg1, hits give low values 1.01 | locus YOR265W, strain rbl2, hits give low values 0.98 | locus YOR270C, strain vph1, hits give low values 0.99 | locus YOR290C, strain snf2, hits give low values 1.01 | locus YOR316C, strain cot1, hits give low values 1.01 | locus YPL078C, strain atp4, hits give low values 0.943 | locus YPL106C, strain sse1, hits give low values 0.989 | locus YPL240C, strain hsp82, hits give low values 0.992 | locus YPR119W, strain clb2, hits give low values 0.994 | locus YPR141C, strain kar3, hits give low values 1.01 | locus YPR163C, strain tif3, hits give low values 1.02 | locus YPR167C, strain met16, hits give low values 1.02 | strain wtn01, hits give low values 1.03
active: locus YLR027C, strain aat2, hits give low values 0.918 | locus YLR113W, strain HOG1, hits give low values 0.439 | locus YLR262C, strain YPT6 (second series), hits give low values 0.776 | locus YLR320W, strain mms22, hits give low values 0.812 | locus YLR330W, strain CHS5, hits give low values 0.903 | locus YLR342W, strain FKS1, hits give low values 0.699 | locus YLR418C, strain cdc73, hits give low values 0.77 | locus YMR205C, strain PFK2, hits give low values 0.846 | locus YNL071W, strain lat1, hits give low values 0.72 | locus YOR184W, strain ser1, hits give low values 0.853 | locus YOR231W, strain MKK1, hits give low values 0.814 | locus YPL051W, strain arl3, hits give low values 0.913 | locus YPL256C, strain CLN2, hits give low values 0.8
